The list is not random: actives were taken first. Their share in the collection is about 3.6%.
Mtb FBA inh – Mtb fructose-bisphosphate aldolase inhibition. P9WQA3. purified M. tuberculosis FBA, fluorescence read-out. inhibition, % at 1 µM. 360,000 tested, 2.3% active. AID 588726;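 also: 0% = vehicle and 100% = reference inhibitor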
Target sequence (P9WQA3 whole entry, looked up): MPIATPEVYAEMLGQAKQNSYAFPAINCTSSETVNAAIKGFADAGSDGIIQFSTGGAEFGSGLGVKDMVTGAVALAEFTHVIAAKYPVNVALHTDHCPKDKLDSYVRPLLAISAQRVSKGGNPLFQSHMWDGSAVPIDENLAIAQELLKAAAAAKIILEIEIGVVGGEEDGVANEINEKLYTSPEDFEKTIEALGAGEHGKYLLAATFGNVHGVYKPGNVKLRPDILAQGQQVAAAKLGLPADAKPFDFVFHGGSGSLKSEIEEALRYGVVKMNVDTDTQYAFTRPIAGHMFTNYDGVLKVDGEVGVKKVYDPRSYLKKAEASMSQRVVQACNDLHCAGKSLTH
Mtb hypoxia rep – inhibitors of hypoxia-regulated fluorescent reporter in Mycobacterium tuberculosis. fluorescence inhibition, % (concentration not given with the values). 300,000 tested, 0.1% active. AID 1159583. M. tuberculosis hypoxia-regulated fluorescent reporter, fluorescence; in the data active = fluorescence inhibition mostly above about 23%, no sharp cut-off; inactive = mostly below about 17%
VHR inh abs – inhibitors of human VHR1 phosphatase (DUSP3) | inhibition, % at 13.3 µM | 290,000 tested, 0.52% active | recombinant VHR phosphatase, pNPP absorbance; in the data active = inhibition above about 50%
Target sequence (P51452 whole entry, looked up): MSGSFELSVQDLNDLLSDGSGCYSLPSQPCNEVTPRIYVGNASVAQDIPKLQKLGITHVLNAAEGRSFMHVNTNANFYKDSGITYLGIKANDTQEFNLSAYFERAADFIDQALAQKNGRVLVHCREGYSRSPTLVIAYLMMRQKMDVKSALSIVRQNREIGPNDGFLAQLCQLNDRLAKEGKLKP
GDH-TPI counter-1 – inhibits GDH-TPI coupling enzymes, artifact for Mtb FBA screen; GDH-TPI coupled enzyme counterscreen, NADH absorbance; inhibition, % at 4.8 µM; 360,000 tested, 1.2% active; in the data active = inhibition above about 30%;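 also: 0% = DMSO wells and 100% = wells lacking the enzyme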
Mtb betalactam – beta-lactam sensitization of Mtb H37Rv; AID 434955; inhibition, % at 25 µM; 330,000 tested, 0.27% active; M. tuberculosis H37Rv growth with meropenem, percent inhibition; call rule not given here;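 also: growth measured after seven days incubation then overnight dye step; 0% = bacteria only wells and 100% = bacteria with antibiotic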
Mtb FBA inh conf – Mtb FBA inhibition, confirmed; shares compounds with Mtb FBA inh; purified M. tuberculosis FBA, fluorescence read-out; inhibition, % at 1 µM; 5,600 tested, 78% active;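 also: 0% = vehicle wells and 100% = reference inhibitor wells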
GDH-TPI counter-2 – counter-screen for M. tuberculosis FBA inhibitors: GDH-TPI coupled enzyme inhibition | inhibition, % at 1 µM | shares compounds with Mtb FBA inh | GDH-TPI coupled enzyme counterscreen, fluorescence | 5,600 tested, 81% active; in the data active = inhibition above about 10%
GDH-TPI DR – inhibits GDH-TPI coupling enzymes in dose response; 170 tested, 79% active; IC50, µM; GDH-TPI coupled enzyme assay, fluorescence, artifact counterscreen; shares compounds with Mtb FBA inh; AID 652145; call rule not given here
* marks the source's active call; other numbers are inactive results; / = no result given; + = active, no number. Rule as the data show it, unless noted: active = inhibition above about 27%; inactive = the rest.

SMILES	Mtb FBA inh	Mtb hypoxia rep	VHR inh abs	GDH-TPI counter-1	Mtb betalactam	Mtb FBA inh conf	GDH-TPI counter-2	others
NC(=S)NN=C1CC(c2ccc3c(c2)OCCCO3)Oc2ccc(F)cc21 (stereo not given)	/	12	/	/	/	/	/
COC(=O)c1cc(COc2cc(C)cc3oc(=O)c4c(c23)CCC4)c(C)o1	/	/	1	/	/	/	/
Cc1ccc(S(=O)(=O)c2c(C)cc(C)nc2Cl)cc1	-2	/	-1	2	-7	/	/
CCN(CC)Cc1c(O)ccc2c(=O)c(-c3ccccc3)coc12	69*	-3	-24	21	0	61*	43*
COc1cccc(CNC(=O)c2ccc3c(c2)N(C)CCS3)c1OC	88*	-5	21	-9	-1	49*	45*
COCCCn1c(N)c(C(=O)NCCC(C)C)c2nc3ccccc3nc21	34*	5	17	2	98	74*	62*
COc1ccc(CNC(=O)c2ccc3c(c2)N(C)CCS3)cc1	52*	-5	25	20	-4	86*	59*
Cc1cc(N2CCOCC2)nc2ccc(NC(=O)CCC(=O)N3CCN(c4ccccc4F)CC3)cc12	50*	-3	2	16	-4	76*	55*
COC(=O)C1=CN(Cc2ccc(OC)cc2)C=C(C(=O)OC)C1c1cccs1	71*	4	20	-2	-3	7	7
CCC(=O)Nc1c(S(=O)(=O)c2ccccc2)c2nc3ccccc3nc2n1C(C)c1ccccc1 (stereo not given)	73*	3	0	27	2	73*	68*
COc1ccc2oc3ccccc3c(=O)c2c1	101*	-3	31	10	-2	+	+
O=C(CSc1nc2ccccc2o1)c1cc2ccccc2oc1=O	55*	/	0	12	-8	11	2	GDH-TPI DR=>10
COc1ccc(CC(=O)Nc2cccc(C(C)=NNC(=O)C3(C)CC3(Br)Br)c2)cc1 (stereo not given)	/	3	/	/	/	/	/
CC(=O)ON=Cc1c(C)c(C=O)n2ccccc12	/	9	/	/	/	/	/
Cc1cccc(NC(=O)CSCC(=O)NCc2cccc(C(F)(F)F)c2)c1	0	8	14	-12	-7	/	/
N#Cc1nc(-c2cccc3ccccc23)oc1NCCN1CCCCC1	70*	9	19	11	21	195*	188*
CC1=CC(c2ccc(Cl)cc2)n2nc(NS(=O)(=O)c3ccc(C)cc3)nc2N1 (stereo not given)	80*	-6	15	12	6	68*	63*
CC(=O)OCc1nc2sc(C)c(C)c2c(=O)[nH]1	0	/	4	-4	-3	/	/
CCN1C(=O)NC(c2cccc(C(F)(F)F)c2)C(C(C)=O)C1C (stereo not given)	/	16	/	/	/	/	/
CCc1cc2c(=O)c(-c3nc4ccccc4n3C)c(C)oc2c(CN(CC)CC)c1O	14	/	41	16	-14	/	/
COc1cccc(C(O)c2ncc(-c3ccccc3OC)[nH]2)c1 (stereo not given)	0	/	/	9	/	/	/
NC(Cc1ccc([N+](=O)[O-])cc1)=NOC(=O)c1ccccc1F	/	1	/	/	/	/	/
CCOC(=O)C1=C(c2ccccc2)N=c2sc(=Cc3ccc(O)cc3)c(=O)n2C1c1cccs1 (stereo not given)	/	-3	/	/	/	/	/
COCCN1C(=O)NC(c2ccccc2)C(C(C)=O)C1C (stereo not given)	/	7	/	/	/	/	/
S=c1[nH]nc(-c2ccco2)n1N=C/C=C/c1ccccc1	/	6	/	/	/	/	/
SMILES	Mtb FBA inh	Mtb hypoxia rep	VHR inh abs	GDH-TPI counter-1	Mtb betalactam	Mtb FBA inh conf	GDH-TPI counter-2	others
C=CCN1C(=O)/C(=C/c2ccc(OC)cc2)SC1=Nc1nccs1	/	12	/	/	/	/	/
Cc1[nH]c2ccccc2c1C=NNC(=O)CNC(=O)Cc1ccccc1	/	9	/	/	/	/	/
CC(=NNC(=O)C1CC1)c1ccccc1Br	/	4	/	/	/	/	/
Cc1ccc(C(C)C)c(OCc2ccc(C(=O)NN=Cc3ccc(O)c(O)c3)cc2)c1	/	6	/	/	/	/	/
Cn1nc(C(F)(F)F)c(C=NOC(=O)c2ccccc2Cl)c1SCc1ccc(Cl)cc1	/	9	/	/	/	/	/
CC(=O)Nc1c(I)c(C(=O)NC2C(O)OC(CO)C(O)C2O)c(I)c(N(C)C(C)=O)c1I (stereo not given)	/	11	/	/	/	/	/
O=C(Nc1ccccc1F)C1CCCN(S(=O)(=O)c2ccc(-n3cnnn3)cc2)C1 (stereo not given)	85*	-6	25	-3	1	119*	87*
COc1cc2c(cc1O)C[C@H]1NCCc3cc4c(c-2c31)OCO4	30*	/	20	18	53	108*	89*
CC(=O)Oc1ccc(C2C3=C(CC(C)(C)CC3=O)Nc3cc4c(cc32)OCCO4)cc1 (stereo not given)	47*	4	27	43*	0	72*	63*
CC(C)NC(=O)Nc1cccc2c1OC(CN(C)C(=O)NC1CCCCC1)C(C)CN(C(C)CO)C2=O (stereo not given)	/	-3	/	/	/	/	/
c1ccc(CNc2cnccn2)cc1	69*	1	-18	14	6	108*	93*
CCOC(=O)c1cccc(S(=O)(=O)N(CCO)Cc2cc3cc(OC)c(OC)cc3[nH]c2=O)c1	1	2	15	27	-2	/	/
c1ccc(-c2cc3ccccc3[nH]2)cc1	60*	3	21	5	100	114*	93*
CC(=O)COc1ccc2c3c(c(=O)oc2c1)CCCC3	70*	13	8	3	48	33*	35*
COC(=O)C1=C(C(=O)OC)C2N(C)c3ccc(OC)cc3[C@@]23CC(C(=O)OC)N(C(=O)c2ccco2)C3=N1 (stereo not given in full)	/	23	/	/	/	/	/
CCCCNc1c(-c2ccc(OC)c(Sc3ccc(OC)cc3)c2)nc2cnccn12	20	8	/	5	60	/	/
NC(=NO)C1COc2ccccc2O1 (stereo not given)	/	12	/	/	/	/	/
CC(=O)N1CCC2(CC1)CC(=O)c1cc(OCC(=O)N3CCC4(CC3)OCCO4)ccc1O2	58*	4	4	9	-3	27*	25*
CC(C=NNC(=O)c1ccccc1F)c1ccccc1 (stereo not given)	/	6	/	/	/	/	/
O=c1cc(-c2ccco2)oc2ccccc12	86*	16	/	28	/	7	2
NS(=O)(=O)c1ccc(CCNC(=O)c2ccc3c(c2)N(Cc2ccccc2)CCS3)cc1	68*	-10	48	10	-1	2	-4
